Assay results as given in PubChem BioAssay (NCI).
The panel holds about 79,000 compounds, 15% with a hit somewhere; the sample as a whole holds those more often. Calls of active or inactive are those of the source. Cut-off read from the data, not from the text of the source: active = growth inhibition above about 70%; inactive = the rest.

experiment: NCI Yeast Anticancer Drug Screen. Data for the rad50 strain (AID 155);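 note: 0% = growth of vehicle-only cultures of the same strain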; conditions: S. cerevisiae rad50 strain growth inhibition; at 50.0 µM; stronger effect = higher value
Outline: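 Growth of the mutant yeast was measured after compound exposure and referenced to vehicle-treated cultures.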

SMILES	growth inhibition
Cc1[nH]c2ccccc2c1C1=CC(=O)N(c2ccccc2)C1=O	-24.1% (inactive)
CC(C)C1C(O)C23CCC4C(C)(CO)CCCC4(C)C2CC13 (stereo unspecified)	-7.15% (inactive)
O=C(O)c1c[n+]([O-])ccc1Cl	12.8% (inactive)
Cc1ccc([N+](=O)[O-])cc1N1CCNC1=O	8.05% (inactive)
CC(=O)Nc1c(C(=N)C#N)ncn1CCO	2.3% (inactive)
COC(=O)C1=C(C)C=C(N2CCOCC2)C(C(=O)OC)C1c1ccccc1 (stereo unspecified)	-0.85% (inactive)

experiment: NCI Yeast Anticancer Drug Screen. Data for the mec2-1 strain (AID 157); conditions: S. cerevisiae mec2-1 strain, at 50.0 µM, stronger effect = higher value
Outline: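 Compounds were applied to mec2-1 yeast cells. Their growth was then compared with that of vehicle-treated cultures to give growth inhibition.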

SMILES	growth inhibition
C=C(C)CN(Cc1ccccc1)C1CCCCCCC1	-11.3% (inactive)
CCN(CC)CCOC(=O)Cc1cccc2c(=O)cc(-c3ccc(OC)cc3)oc12	-9.95% (inactive)
CCOC(=O)c1ccc(NCCCc2c(C)nc(N)[nH]c2=O)cc1	9.5% (inactive)
O=C(CC1=NC2NN(c3ccccc3)C(=O)C2=C1CC(=O)C(c1ccccc1)c1ccccc1)C(c1ccccc1)c1ccccc1 (stereo unspecified)	17.9% (inactive)
CCN1CC(O)c2cc(N=NC(N)=O)c(O)cc21 (stereo unspecified)	14.9% (inactive)
Cc1cc(=O)c2cc(Cc3ccc(N)cc3)ccc2[nH]1	-16.7% (inactive)
O=C1C(Cl)N(c2c(Cl)cccc2Cl)C1c1c[nH]c2ccccc12 (stereo unspecified)	-43.6% (inactive)
COc1ccc(-n2c(=O)c(N=Nc3ccccc3)c(O)n(-c3ccccc3OC)c2=S)cc1	-13.6% (inactive)
CC(C)C(=O)CC(c1ccc(Cl)cc1)N1N=C(C(C)C)CC1c1ccc(Cl)cc1 (stereo unspecified)	15.2% (inactive)
CCOC(=O)C(C#N)C(=O)c1ccccc1-c1ccccc1[N+](=O)[O-] (stereo unspecified)	1.1% (inactive)
O=C(C[n+]1ccncc1)c1ccc2c(c1)CCCC2	10.8% (inactive)
CN(C)Cc1ccc2ccccc2c1CC(O)(c1ccccc1)c1ccccc1	-2.05% (inactive)
CCC(=O)N1NC(=O)C(CC)(CC)C1=O	-26.2% (inactive)
CC1=NN(c2ccccc2)C(=O)/C1=C1\SC(c2ccccc2)(c2ccccc2)c2ccccc21	0.9% (inactive)
CC(C)(C)n1nnnc1N	-7.55% (inactive)
O=Cc1ccc(OCc2cccc([N+](=O)[O-])c2)cc1	27.1% (inactive)
Cc1ccc(Cl)cc1N	31.1% (inactive)
CC1(C)CC(Nc2ccc(Nc3ccccc3)cc2)CC(C)(C)N1	-6.3% (inactive)
COC1OC2COc3ccccc3OC2C2C1N2C(N)=S (stereo unspecified)	22.5% (inactive)
CCN(c1ccccc1C(=O)O)S(=O)(=O)c1ccc(C)cc1	-1.95% (inactive)

SMILES	growth inhibition
c1ccc(SC(Sc2ccccc2)=C2CCC2)cc1	-8.1% (inactive)
NC(CSS(=O)(=O)c1ccccc1)C(=O)O (stereo unspecified)	-37.5% (inactive)
COc1cccc(NC(=O)CC(=O)N2N=C(N(CCC#N)c3ccc(Cl)cc3)CC2c2ccccc2)c1 (stereo unspecified)	-4.2% (inactive)
CCOC(=O)C1CN(C2CCCCC2)CCC1=O (stereo unspecified)	-26.6% (inactive)
CCC12OC3(CC)C4C(=O)OC1C1(CC)OC4(CC)C3C(=O)OC21	-5.6% (inactive)
NC(=O)CCn1ccc2ccccc21	-5.8% (inactive)
Clc1cccc(CC(Br)Br)c1	4.45% (inactive)
CSc1ccc(C2OC(=O)c3ccccc32)c2ccccc12 (stereo unspecified)	-11.6% (inactive)
COc1cc(C2C3=C(COC3=O)OC(C)(C)Oc3cc4c(cc32)OCO4)cc(OC)c1O (stereo unspecified)	-3.6% (inactive)
CCCCNC(=O)Nc1cc(C)ccc1C	1.95% (inactive)
O=[N+]([O-])c1ccc(O)c(O)c1	-1.7% (inactive)
CC1(c2ccco2)CCC(=O)CC1=O (stereo unspecified)	4.25% (inactive)
COc1cc(C(c2cc3c(cc2OC(C)=O)OCO3)C(C(C)=O)C(C)=O)cc(OC)c1OC (stereo unspecified)	27.8% (inactive)
COc1ccc(CCCNC(=O)c2cc(OC)c(OC)cc2CCO)cc1OC	15.1% (inactive)
Cc1[nH]c2ccccc2c1C1=CC(=O)N(c2ccccc2)C1=O	-23.6% (inactive)
CC(C)C1C(O)C23CCC4C(C)(CO)CCCC4(C)C2CC13 (stereo unspecified)	-6.85% (inactive)
O=C(O)c1c[n+]([O-])ccc1Cl	-0.9% (inactive)
Cc1ccc([N+](=O)[O-])cc1N1CCNC1=O	-17.2% (inactive)
CC(=O)Nc1c(C(=N)C#N)ncn1CCO	10.2% (inactive)
COC(=O)C1=C(C)C=C(N2CCOCC2)C(C(=O)OC)C1c1ccccc1 (stereo unspecified)	-16.2% (inactive)
